Bioassay records as filed in PubChem BioAssay.
MCF10A rerep: induces DNA re-replication in MCF 10a normal breast cells. MCF 10A DNA re-replication, Hoechst nuclear intensity, 48 h. AID 624296. Potency, µM (top dose mostly 46.1 µM), without a hit: at the top dose activity, positive = re-replication, most hits filed as activators. 2.9% of 350,000 active; note: potency is the fitted concentration of half-maximal effect; % of control where 0% means no effect; nearly all actives have a fitted effect of over 50% in size
KB-3-1 cytotox: kills parental KB-3-1 adenocarcinoma cells; KB-3-1 viability, CellTiter-Glo ATP luminescence, 72 h; Potency, µM (titrated, usually from 46.1 µM), usual class: cytotoxic; 1.4% of 400,000 active; AID 1347075; note: potency is the fitted concentration of half-maximal effect; % is set by controls: 0 for no effect and ±100 for the full control effect; nearly all actives have a fitted effect of over 60% in size
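Cytotoxicity measured as CellTiter-Glo luminescence after 72 h at 37 C. Compound titrations were pinned onto drug-naive KB-3-1 parental adenocarcinoma cells grown in DMEM with 10% FBS, and normalized data fitted to concentration-response curves.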
KB-V1 MDR tox: KB-V1 MDR subline cytotoxicity; KB-V1 MDR cells viability, CellTiter-Glo, 72 h; Potency, µM (top dose mostly 46.1 µM), hits mostly cytotoxic; 3.4% of 400,000 active; AID 1347076; note: potency is the fitted concentration of half-maximal effect; % is set by controls: 0 for no effect and ±100 for the full control effect; nearly all actives have a fitted effect of over 60% in size
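Cytotoxicity via CellTiter-Glo luminescence after 72 h compound exposure at 37 degrees C. Cells: drug-selected KB-V1 line, DMEM phenol-red free plus 10% FBS. Compounds tested at multiple concentrations; normalized data fitted to concentration-effect curves.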
IL1B secr inh: blocks inflammasome-driven IL-1 beta release | activity change, % at 57.5 µM | THP-1 LPS/ATP IL-1B secretion, AlphaLISA, 16 h; hits give low values | 4.7% of 360,000 active; in the data active = activity change below about -50%; inconclusive = mostly about -30% to -49%; note: % is set by controls: 0 for no effect and ±100 for the full control effect
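Secreted IL-1B measured by AlphaLISA bead assay after 16 h compound exposure of THP-1 cells; compounds (final up to 57.5 uM) added 1 h before LPS (250 ng/mL) and ATP (1.25 mM) stimulation; lower signal means less secretion.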
SW480 rereplic: induces DNA re-replication in SW480 colon adenocarcinoma cells; 1.8% of 340,000 active; Potency, µM (titrated, usually from 46.1 µM), for inactives: at the top dose re-replication activation, usual class: activators; AID 624297; SW480 DNA re-replication, Hoechst DNA content imaging, 48 h; note: potency is the fitted concentration of half-maximal effect; % of control where 0% means no effect; nearly all actives have a fitted effect of over 55% in size
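First, 250 cells per well were seeded. Next, compound or vehicle (23 nL) was pinned in, plates sat 48 hr at 37 C. Finally Hoechst was added for 40 min before fluorescence scanning.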
Numbers without * were called inactive; i = inactive; ? = inconclusive; . = not tested or not shown; ! = a repeat was not active; [ ] = remark or other dose. Compounds with a hit are over-represented: about 9.9% of the library has one in this group of screens. Unless noted, calls come from the whole dose curve; as a rule, active = well fitted curve in the direction sought with a large enough effect; inconclusive = small, poorly fitted or top-dose-only effect, or another doubt; inactive = no such curve, though single readings can be large; an effect the other way counts as inactive or inconclusive.

SMILES	MCF10A rerep	KB-3-1 cytotox	KB-V1 MDR tox	IL1B secr inh	SW480 rereplic
CCCCn1c(N)c(N(CC(C)C)C(=O)CCNC(=O)c2ccc(Br)cc2)c(=O)[nH]c1=O	-9%	i	i	-9	-7%
Cc1cccc(COCC(Cc2ccccc2)N2CCN(C(=O)c3cc(Cl)cc(Cl)c3)CCC2=O)c1 (stereo not given)	23µM*	?	i	-64*	18µM*
COc1ccc(-c2ccnc3nc(N4CCN(c5ccccc5)CC4)nn23)cc1	?	?	21µM*	-10	-7%
Cc1cc(OC(=O)C(C)(C)C)c([N+](=O)[O-])c(=O)[nH]1	-2%	i	i	10	2%
O=C1CSC(c2ccc([N+](=O)[O-])cc2)N1c1ccc(O)cc1 (stereo not given)	-6%	i	?	-1	-5%
CC(=O)N1CCOc2ccc(S(=O)(=O)N3CCC(C(=O)NCc4ccc(Cl)cc4)CC3)cc21	.	i	i	0	.
O=C(Nc1ccc(CN2CCCCC2)cc1)Nc1ccc(Br)cc1Cl	16µM*	13µM*	?	-85*	?
Cc1ccc(C)c(N2CCN(C(=O)CN3C(=O)COc4ccc(S(=O)(=O)N5CCOCC5)cc43)CC2)c1	.	i	i	.	.
COC(=O)CCN1CCC2CC1c1cc(Cl)ccc12 (stereo not given)	?	i	i	-19	-42%
Cc1ccccc1Oc1nc2ccccn2c(=O)c1/C=C(\C#N)C(=O)Nc1c(C)n(C)n(-c2ccccc2)c1=O	14%	i	i	0	-9%
O=C(O)c1ccc(-n2c(/C=C/c3ccccc3)nc3ccccc3c2=O)cc1	-3%	i	i	11	-5%
C[C@H]1CN=C(N(C)C)N1CC1CCC(C(C)(C)C)CC1 (stereo not given in full)	?	?	i	-8	-6%[9.22 µM]
Cc1cc(O)c(C(C)C)cc1N=Cc1ccc(N(C)C)cc1	21µM*	.	.	-8	?
CC(C)CCN1CCN(Cc2ccon2)CC1CCO (stereo not given)	-33%	i	i	11	?
CCOC(=O)Cn1ccc(NC(=O)c2ccc3c(c2)OCO3)n1	0%	i	i	-95*	13%
CNC(=S)N(Cc1cc2ccc(OC)cc2[nH]c1=O)CC1CCCO1 (stereo not given)	-2%	i	i	0	-6%
Cc1ccc(/C=N/NC(=O)CN(Cc2ccccc2)S(=O)(=O)c2ccc3c(c2)OCCO3)cc1	16%	i	5.8µM*	?	?
COc1cc(C2CC(=O)Nc3cc4c(cc32)OCCO4)cc(OC)c1O (stereo not given)	.	i	i	.	.
Cc1ccc(C(=O)N2CCN(c3ccc(NC(=O)COc4ccccc4C)cc3)CC2)cc1	9%	18µM*	?	-64*	4%
Cc1ccn2c(NCc3ccccc3)c(-c3cccs3)nc2c1	?	i	?	0	0%
Cc1cc(Cl)ccc1NC(=S)NCc1ccco1	0%	i	21µM*	-10	-4%
Clc1ccc2[nH]c3c(NCCCN4CCOCC4)ncnc3c2c1	?	i	i	-90*	?
Cc1cc(Nc2ccccc2C)c2cccc(C)c2n1	.	i	i	.	.
N#CC1=C(N)Oc2cc(N)ccc2C1c1cccnc1 (stereo not given)	?	?	i	16	?
Cc1ccc(CN2CCCN(C)CC2)c(C)c1	21µM*	i	i	-5	-1%
SMILES	MCF10A rerep	KB-3-1 cytotox	KB-V1 MDR tox	IL1B secr inh	SW480 rereplic
Cc1ccc(OCC(=O)N2CCc3ccccc3C2)cc1	-2%	i	i	-4	2%
CC1(C)Oc2ccc3ccc(=O)oc3c2/C(=C/N)C1=O	9%	i	?	-16	-2%
COc1ccc(CCNC(=O)C(=O)NCC2CCCO2)cc1 (stereo not given)	-10%	i	i	-5	-7%
ClCC1NCC(c2ccccc2Cl)c2c1[nH]c1ccccc21 (stereo not given)	3.7µM*	?	i	-7	-9%
O=C(CSc1nc2sc3c(c2c(=O)n1-c1ccccc1)CCCC3)NCc1ccco1	?	i	i	-3	?
O=C(Nc1cc(S(=O)(=O)Nc2ccc(Cl)cc2)ccc1N1CCCCC1)c1ccc(F)cc1Cl	14%	16µM*	?	?	?
CN1CCN(C(=O)OC2CC3CC2[C@H]2CCCCN2C3=O)CC1 (stereo not given in full)	.	i	i	19	.
Cc1ccc(-n2sc3cc(F)ccc3c2=O)c(C)c1	.	?	?	-103*	.
CCCN(CCC)C(=O)Cc1ccc(F)cc1	-8%	i	i	-9	-18%
O=C1CCCCc2sc(Br)c([N+](=O)[O-])c2N1	?	i	i	-105*	2.9µM*
COc1ccc(NC(=O)/C(Cl)=C(/Cl)S(=O)(=O)Cc2ccc(C)cc2)cn1	?	6.5µM*	?	-119*	2.6µM*
CC1CCCN(c2ccc(C(=O)NCc3ccco3)cc2[N+](=O)[O-])C1 (stereo not given)	?	i	i	-61*	-2%
CCSc1ccc(-c2cc(NC=O)c3ncc(-c4cccc(C(=O)NCCN(C)C)c4)n3c2)cc1	.	?	i	-108*	.
CN(C)CCC(=O)c1cccc(Br)c1	18µM*	i	i	-17	?
O=C(N/N=C\C=C\c1ccc([N+](=O)[O-])o1)c1cccs1	8.2µM*	i	i	?	12µM*
CC(=O)NS(=O)(=O)c1ccc(NC(=O)C(C)NS(=O)(=O)/C=C/c2ccccc2)cc1 (stereo not given)	8%	i	i	-5	5%
CC(=O)N1CCN(C2=Nc3cccc4cccc2c34)CC1	-1%	i	i	-66*	-1%
CCOC(=O)c1cc(-c2ccc(F)cc2)n(CCC(=O)Nc2cc(OC)cc(OC)c2)c1C	.	i	i	.	.
CN(Cc1ccccc1)C(=O)CSc1nnc(-c2ccco2)n1-c1ccccc1	2%	i	3.7µM*	-16	-5%
COc1ccc(-c2ccc3c(N)c(C(=O)c4cccc(OC)c4)sc3n2)cc1	21µM*	?	i	0	?
O=C(/C=C/c1ccc(F)cc1)Nc1cccc([S+](=O)([O-])Nc2ccccc2F)c1	.	i	i	.	.
O=C(c1ccc(-c2ccccc2)cc1)C1CCCN(Cc2ccncc2)C1 (stereo not given)	?	i	i	-86*	17%
OC(CNC1CCCCC1)COCCOc1ccc(Br)cc1 (stereo not given)	16µM*	i	23µM*	i	?
COc1ccc(S(=O)(=O)N[C@@H](C)C(=O)OCC(=O)Nc2cc3oc4ccccc4c3cc2OC)cc1	5%	i	i	13	1%
CC(C(=O)c1ccc(-c2ccccc2)cc1)[n+]1ccccc1 (stereo not given)	19%	?	i	-13	1%
CC[C@]1(O)CC2CN(CCc3c([nH]c4ccccc34)[C@@](C(=O)OC)(c3cc4c(cc3OC)N(C)[C@H]3[C@@](O)(C(=O)OC)[C@H](OC(C)=O)[C@]5(CC)C=CCN6CC[C@]43[C@@H]65)C2)C1 (stereo not given in full)	?	0.023µM*	?	.	0.75µM*
